# Compounds with a hit are over-represented: about 11% of the library has one in this group of screens.
# AmpC inh detg = inhibitors of E. coli AmpC beta-lactamase with detergent; P00811; AID 485294; hit rate 0.041% among 370,000; Potency, µM (titrated, usually from 114 µM), for the others: at the top dose activity change, negative = inhibition, most hits filed as inhibitors; AmpC hydrolysis of nitrocefin, absorbance 480 nm, 0.01% Triton;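 also: 0% = no-compound wells and -100% = no-enzyme wells; nearly all actives have a fitted effect of over 25% in size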
# Target sequence (P00811 whole entry, looked up): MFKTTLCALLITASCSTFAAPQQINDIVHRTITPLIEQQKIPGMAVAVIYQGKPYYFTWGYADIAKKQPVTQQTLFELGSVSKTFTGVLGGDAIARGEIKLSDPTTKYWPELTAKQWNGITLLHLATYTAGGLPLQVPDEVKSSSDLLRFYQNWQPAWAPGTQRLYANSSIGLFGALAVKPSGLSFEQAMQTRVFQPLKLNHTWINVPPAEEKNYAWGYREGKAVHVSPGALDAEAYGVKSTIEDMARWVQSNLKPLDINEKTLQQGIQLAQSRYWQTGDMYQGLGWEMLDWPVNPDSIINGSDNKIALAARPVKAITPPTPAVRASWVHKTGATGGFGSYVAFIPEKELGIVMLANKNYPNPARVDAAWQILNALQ
#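 20 mM phosphate pH 7.0 + 0.01% (detergent screen) or 0.0001% Triton X-100; 5.3 nM AmpC reagent; cpd preinc 15 min RT; nitrocefin (800 uM stock) to start; A480 q20 s × 4 min; Activity was normalised to no-enzyme and no-compound control wells.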
# HCV inh = HCV inhibition; Huh7.5.1 HCVcc-Cre infection, luciferase reporter, 44 h; Potency, µM (top dose mostly 41.8 µM), inactives show at the top dose activity change, negative = inhibition, usual class: inhibitors; hit rate 3.4% among 340,000
#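 Infectious HCVcc-Cre (~0.5 moi) was added to cells just after compound, with cells seeded 4 h earlier at 1,000 per well. Luciferase activity after 44 h culture reported infection; substrate was incubated 15 min at room temperature before reading.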
# AmpC no deterg = blocks E. coli AmpC beta-lactamase in detergent-free assay; hit rate 0.52% among 330,000; AID 485341; P00811; Potency, µM (highest dose often 57.1 µM), inactives show at the top dose activity change, negative = inhibition, actives largely listed as inhibitors; AmpC nitrocefin hydrolysis, absorbance 480 nm, 0.0001% Triton;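 also: plate controls were no compound for no effect and no enzyme for full effect; nearly all actives have a fitted effect of over 20% in size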
#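 AmpC (5.3 nM in the dispensed reagent) in 20 mM phosphate pH 7.0 with 0.01% (detergent screen) or 0.0001% Triton X-100 was preincubated with compounds for 15 min at room temperature. Nitrocefin was then added from an 800 uM solution, and hydrolysis was followed at 480 nm.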
# AMA1 RON2 block = AMA1-RON2 (P. falciparum) interaction inhibition | AlphaScreen AMA1-biotinylated RON2 peptide binding | Potency, µM (highest dose often 58.2 µM), for the others: at the highest dose activity change, negative = inhibition, hits mostly inhibitors | hit rate 0.2% among 360,000;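 also: 0% = vehicle wells and -100% = peptide control; nearly all actives have a fitted effect of over 45% in size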
#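 AMA1 (3D7) with his tag at 25 nM final met compounds first, then biotinylated RON2 peptide at 25 nM; detection used donor plus acceptor beads, 10 µg/mL apiece, read by AlphaScreen after 30 min at room temperature.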
# Pf growth 48h = P. falciparum growth inhibition at 48 hours (one generation) | P. falciparum luciferase growth in erythrocytes, 48 h | Potency, µM (series often up to 28.7 µM), for the others: at the top dose activity change, negative = inhibition, usual class: inhibitors | hit rate 5.9% among 310,000
#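 Growth was read as firefly luciferase luminescence after a 48 h, 37 C, 5% CO2 exposure of compounds to reporter-bearing P. falciparum cultures (0.1% parasitemia, 2% hematocrit final) in Albumax-supplemented RPMI 1640.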
# Pf growth 96h = P. falciparum growth inhibition at 96 hours | P. falciparum luciferase reporter growth, 96 h | Potency, µM (doses to about 28.7 µM), for the others: at the highest dose activity change, negative = inhibition, most hits filed as inhibitors | hit rate 6.9% among 320,000
#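 Erythrocytes infected with luciferase-expressing P. falciparum were dispensed at 2% hematocrit and 0.05% parasitemia (final), then incubated with compounds 96 hours at 37 C in 5% CO2. Luminescence after detection reagent addition reported growth.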
# * = called active by the depositor; ? = inconclusive; nt = not tested or not shown; [ ] = remark or other dose. Calls follow the shape of the dose curve; as a rule, active = well fitted curve in the direction sought with a large enough effect; inconclusive = small, poorly fitted or top-dose-only effect, or another doubt; inactive = no such curve, though single readings can be large; an effect the other way counts as inactive or inconclusive. Unless noted, % is scaled to controls: 0 for no effect and ±100 for the full control effect; potency is read from the fitted curve at half-maximal effect.
SMILES,AmpC inh detg,HCV inh,AmpC no deterg,AMA1 RON2 block,Pf growth 48h,Pf growth 96h
CCc1cccc(OCC(=O)Nc2ccc(S(=O)(=O)Nc3ccccn3)cc2)c1,-6%,-24%,10µM*,2%,-13%,-6%
COc1ccc(C(=O)C(CCCCC(CN(C)C)C(=O)c2ccc(OC)cc2)CN(C)C)cc1 (stereo not drawn),?,3.5µM*,38%,14%,10µM*,9.3µM*
CCN(C(=O)CSc1nc2ccccc2n1CC(=O)Nc1cccc(C#N)c1)c1ccccc1,-11%,nt,nt,nt,nt,nt
O=C1c2ccccc2C(=O)N1CCN1CCOCC1,-7%,9%,0%,2%,nt,25%
COc1ccc(-c2noc(C3CCCN(C(=O)Nc4ccccc4F)C3)n2)cc1 (stereo not drawn),-7%,?,19%,-2%,73%,?
CCOC(=O)N1CCC(N2Cc3cccc(C(=O)N4CCN(c5cccc(C)c5C)CC4)c3C2=O)CC1,1%,-37%,230%,7%,10µM*,?
COc1ccc(-c2cc3c(=O)n(CC(=O)NCCCN4CCC(N5CCCCC5)CC4)nc(C)n3n2)cc1,1%,?,36%,-11%,?,8.3µM*
COCC(=O)c1[nH]c2ccccc2c1C,-13%,2%,-17%,-3%,1%,3.7µM*
COc1cc([C@H]2OC[C@H]3[C@@H]2CO[C@H]3c2ccc(O)c(OC)c2)ccc1O,nt,2%,2%,-1%,nt,nt
COc1ccc(NC(=O)c2c(-c3c(Cl)cccc3Cl)noc2C)c(OC)c1,-5%,?,3%,-24%,1.7µM*,29%
Cc1ccc(OCC(O)CN2CCc3ccccc3C2)c(C)c1 (stereo not drawn),1%,?,10%,-1%,12%,-15%
CCSc1ncc(Cl)c(C(=O)Nc2sc(C(C)=O)c(C)c2C(=O)OC)n1,18%,nt,nt,nt,nt,nt
Nc1cc([N+](=O)[O-])cc2oc(-c3ccccc3)cc12,-5%,10µM*,-48%,?,129%,12%
C#CCOCCOCCOCCNc1nc(N2CCN(C(=O)CCCCCCCCCCNC(=O)[C@@H](CCC(=O)O)n3cc(CCCCCN)nn3)CC2)nc(N2CCN(C(=O)CCCCCCCCCCNC(=O)[C@H]([C@@H](C)CC)n3cc(CCCCCN)nn3)CC2)n1,?,?,136%,-17%,2.1µM*,1.5µM*
O=C(c1ccc2c3c(cccc13)CC2)C1CCCN(CC2CC2)C1 (stereo not drawn),2%,?,54%,-26%,?,?
CCOc1cc(CNc2ccccc2)cc(Br)c1OCC(=O)NC(C)(C)C,6%,13µM*,31%,7%,?,9.3µM*
CCC(C(=O)Nc1cc(-c2nc3cccnc3s2)ccc1C)c1ccccc1 (stereo not drawn),-5%,nt,nt,nt,nt,nt
O=C(NCC(c1cccnc1)N1CCc2ccccc2C1)C(=O)Nc1ccccc1F (stereo not drawn),15%,nt,nt,nt,nt,nt
CCCC(=O)Nc1nc2ccc(NC(=O)c3ccc(Br)o3)cc2s1,2%,7.9µM*,-34%,-8%,?,26%
Cc1ccc2nc(N3CCC(C(=O)N4CCN(c5cccc(Cl)c5)CC4)CC3)[nH]c2c1,0%,nt,nt,nt,nt,nt
CC(OC(=O)c1cccc(Cl)c1)C(=O)NC1CCCCC1C (stereo not drawn),0%,1%,-7%,-5%,8%,31%
COc1ccc(CCC(=O)NCCc2csc(-c3cccc(F)c3)n2)cc1,0%,nt,nt,nt,nt,nt
COc1cc(C2C(=O)N(C3CCCCCC3)CC(=O)N2CCc2ccccc2)ccc1OC(C)C (stereo not drawn),2%,nt,nt,nt,nt,nt
CCCCn1c(N)c(N(CCC(C)C)C(=O)c2ccc([N+](=O)[O-])s2)c(=O)[nH]c1=O,0%,?,-27%,-2%,9.3µM*,?
CCc1cccc(NC(=O)Cn2c(=O)c(C(F)(F)F)nc3ccccc32)c1,2%,nt,nt,nt,nt,nt
SMILES,AmpC inh detg,HCV inh,AmpC no deterg,AMA1 RON2 block,Pf growth 48h,Pf growth 96h
Cc1ccc(Cl)cc1NC(=O)CN1C(=O)c2ccccc2Sc2ncccc21,22%,nt,nt,nt,nt,nt
COc1cccc(-c2nnc3sc(C4CCCCC4)nn23)c1,?,-28%,31%,1%,nt,3%
COc1cccc(/C=C2\Oc3cc(OCC(=O)N4CCCC4)ccc3C2=O)c1OC,-1%,10%,93%,-16%,13µM*,10µM*
O=C(c1ccoc1)N1CCC(CO)(CCc2ccccc2)CC1,4%,-7%,2%,-1%,6%,12µM*
CCCCNS(=O)(=O)c1ccc(C)c(-c2nnc3c4ccccc4c(C)nn23)c1,15%,nt,nt,nt,nt,nt
O=C(Cc1ccccc1)Nc1cc(C(=O)c2ccccc2)ccc1N1CCOCC1,0%,?,18%,-10%,nt,5.2µM*
COc1cc(OC)cc(-c2c(-c3cccs3)c3cc(-c4ccc5c(c4)OCCO5)ccc3n2C)c1,-1%,?,-30%,-2%,6.6µM*,?
CC1CCN(CCCNC(=O)c2ccc(Cn3c(=S)[nH]c4ccc(Br)cc4c3=O)cc2)CC1,?,nt,21%,nt,13µM*,16%
CCc1ccc(NC(=O)CN2C(=O)CSc3ccc(S(=O)(=O)N(C)C)cc32)cc1,4%,nt,nt,nt,nt,nt
CCN1C(=O)CC(N2CCN(C(c3ccccc3)c3ccccc3)CC2)C1=O (stereo not drawn),-14%,1%,101%,-16%,?,nt
CCc1ccc(-c2cc(C)no2)cc1S(=O)(=O)NCCCN1CCN(c2ccccc2)CC1,1%,2µM*,64%,?,13µM*,?
CCOc1ccc(C2c3c(oc4ccc(C)cc4c3=O)C(=O)N2Cc2ccc3c(c2)OCO3)cc1OC (stereo not drawn),26%,nt,nt,nt,nt,nt
Cc1cc2[nH]c(=O)c(=O)[nH]c2cc1S(=O)(=O)N1CCN(c2cccc(C)c2C)CC1,-5%,21%,-11%,-22%,?,4.7µM*
COc1ccc(C2/C=C\CN(C(=O)C3CCCC3)[C@H](Cc3ccccc3)C(=O)N2Cc2ccc(F)cc2)cc1 (stereo partly drawn),3%,-15%,-12%,-13%,8.3µM*,10µM*
CC(C)(C)OC(=O)N1CCC(c2c(C(=O)N3CCN(c4ncccn4)CC3)cnn2-c2ccc(F)cc2)CC1,-4%,nt,nt,nt,nt,nt
CC1CCc2c(sc3ncnc(NCCCOC(C)C)c23)C1 (stereo not drawn),-1%,10µM*,113%,-11%,nt,-9%
COc1ccc(-c2noc(-c3cc(C(C)C)[nH]n3)n2)cc1,-6%,nt,nt,nt,nt,nt
CC(=O)c1c(C)[nH]c(C(=O)OCC(=O)Nc2cc(Cl)ccc2[N+](=O)[O-])c1C,-5%,10µM*,-39%,-13%,10%,?
CCc1noc(C)c1C(=O)Nc1nc(-c2ccc(OC)cc2OC)cs1,-21%,?,?,0%,2.3µM*,2.3µM*
CC(C)(C)c1csc(NC(=O)c2ccccc2O)n1,-6%,22µM*,-36%,-21%,-3%,17%

# Screening data deposited in PubChem BioAssay by National Center for Advancing Translational Sciences (NCATS).
